The entries come from a sample that favours hits as a whole.
Pf Dd2 inh: qHTS Primary assay for Inhibitors of Plasmodium falciparum Dd2 growth in vitro; P. falciparum Dd2 growth, SYBR Green, 72 h; Potency, µM (highest dose often 28.9 µM), for inactives: at the highest dose activity, negative = inhibition, most hits filed as inhibitors; 4.3% of 120,000 active; AID 1347417, 2020; active = well fitted inhibition curve with a large enough effect;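 note: plate controls were DMSO vehicle for no effect and reference drug for full effect; nearly all actives have a fitted effect of over 65% in size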
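Readout: SYBR Green fluorescence, 485 nm excitation, 535 nm emission, after ~16 h lysis at 37C. Before that, Dd2-infected red cells (2.5% hematocrit) grew 72 h with compound, 29 uM top final concentration.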
* hit, by the source's call; i = inactive; [ ] = remark or other dose. Potency is the fitted concentration of half-maximal effect.

SMILES	Pf Dd2 inh
CCOc1ccc(CCNC(=O)CN2C(=O)c3cccnc3Oc3ccc(C)cc32)cc1OCC	8.7%
COCCOC1CN(C2CCN(C(=O)c3ccc(C#N)cc3)CC2)C12CCCCC2 (configuration not stated)	i
CCc1ccc(NC(=O)Cn2c(C)ccc(NS(=O)(=O)c3ccccc3)c2=O)cc1	-5.8%
COc1ccc(N2C(=O)CS(=O)(=O)C23C(=O)N(Cc2ccccc2)c2ccccc23)cc1 (configuration not stated)	-23.0%
C=CCOC(=O)C1=C(C)N=C2SC=C(CC(=O)N3CCCC3)N2C1c1cccc(OC)c1OC (configuration not stated)	5.01µM*
Cc1ccc(OCC(=O)Nc2ccc3c(c2)sc(=O)n3C)cc1	-3.3%
Cc1cccc(OCC(=O)N2CCC(n3cc(-c4nc(C)no4)nn3)CC2)c1	-15.7%
Cn1cnc(C(=O)N2CCC3(CC2)CN(Cc2ccccc2)CC3CO)c1 (configuration not stated)	-12.0%
CCOc1ccc(C(=O)OCc2cc(=O)n3nc(C4CC4)sc3n2)cc1	-6.5%
CN(C)CCNC(=O)c1cc2c(n1C)CCN(Cc1ccccc1)C2	12.6µM*
COc1ccc(C2Cn3nnc(-c4nc(-c5ccc(F)cc5)no4)c3CO2)cc1 (configuration not stated)	i
Cc1ccc(CNC(=O)c2cc3sccc3n2Cc2ccc(Cl)cc2)cc1	i
CCc1cccc(NC(=O)c2ccc3c(c2)N(C)C2CCCN2C3=O)c1 (configuration not stated)	-7.3%
O=C(CCNC(=O)c1cnccn1)NC1CCCc2c1[nH]c1ccc(Cl)cc21 (configuration not stated)	-23.5%
C#CCN(C)C(=O)C[C@@H]1c2nc(NC(=O)CCCCC)sc2C[C@@H]2[C@](C)(CO)[C@H](O)CC[C@]21C	10µM*
COc1cc(Cl)ccc1C(=O)NC1CCN(c2cc(C(F)(F)F)nc(C)n2)CC1	5.01µM*
CCn1ccnc1CN1CCCC(C(=O)Nc2ccccc2-c2ccc(OC)cc2)C1 (configuration not stated)	i
Cc1ccc2nc(Cl)c3cc(C(=O)N4CCCCC4)sc3c2c1	-25.9%
CC(=O)Nc1cccc(-c2csc(CN3CCCC(C)(NC(C)=O)C3)c2)c1 (configuration not stated)	i
COc1cccc(NC(=O)Cn2cc(C(=O)c3ccc(C)cc3)c(=O)c3cc(OC)ccc32)c1	-19.3%
CC1CCCN(C(=O)CCN2CCN(CCc3ccccc3)CC2)C1 (configuration not stated)	-13.9%
COCCN1CC2(CCC1=O)CCN(CC(O)C(F)(F)F)CC2 (configuration not stated)	-15.3%
COCc1cc(C)nc2sc(C(=O)Nc3ccccc3O)c(N)c12	8.91µM*
Cc1ccn2c(Nc3ccc(F)cc3)c(-c3ccccn3)nc2c1	4.47µM*
COc1ccc(-c2noc(-c3nnn4c3COC(c3ccc(F)cc3)C4)n2)cc1OC (configuration not stated)	-15.7%
SMILES	Pf Dd2 inh
Cc1c(Cl)cccc1-n1ncc(C(=O)N2CCN(c3ncccn3)CC2)c1C1CCN(C(=O)OC(C)(C)C)CC1	i
Cc1ccc(C)c(S(=O)(=O)c2nnn3c2nc(Nc2ccc(F)c(Cl)c2)c2sccc23)c1	12.6µM*
Cc1ccc(-n2c(=O)c3cccnc3n2CC(=O)Nc2ccc(C)cc2Cl)cc1	-7.8%
Cc1cccc(-c2noc(-c3ccc(NCC4CCCO4)c([N+](=O)[O-])c3)n2)c1 (configuration not stated)	4.4%
CN(C)c1ccc(C(=O)N2CCC3(CC2)N=C(c2cccc(Br)c2)NO3)cc1	37.4%
O=C(CCC1CCN(c2cc(NC3CC3)ncn2)CC1)NCCN1CCCCC1	i
Cc1ccc(NS(=O)(=O)c2ccc3[nH]c4c(c3c2)CCCCCC4)cc1	i
COc1ccccc1CNC(=O)[C@@H]1Cc2cn(C)c3cccc(c23)[C@H](CC(C)C)N1	-13.3%[44.1 µM]
COCCNC(=O)[C@@H]1C[C@H](Oc2cccnc2)CN1C(=O)C1(c2ccccc2)CC1	26.9%
O=C(Nc1cccc(-c2ccco2)c1)C1CCN(Cc2ccc(CO)o2)CC1	-25.2%
CCOC(=O)CCNC(=O)N1CCCC(c2nc(-c3cccnc3)no2)CCNC(=O)CC1 (configuration not stated)	-3.4%
Cc1cccc(C(=O)Nc2ccc(-c3nnc4n3CCCC4)cc2)c1	-9.9%
COc1ccc(C(=O)N2CCC3(CC2)COc2ccccc2NC3=O)cc1	-0.8%
COCCC(=O)N[C@H]1CC[C@]2(C)CCC([C@H](C)C(=O)N3CCCCC3)[C@H](O)[C@H]2[C@@H]1C (some centres not stated)	i
CC(=O)N1CCc2cc(S(=O)(=O)NC(CC(C)C)C(=O)Nc3cc(C)cc(C)c3)ccc21 (configuration not stated)	i
CCOc1ccc(CCNC(=O)CCc2c(C)nc3c(c(C)nn3-c3ccccc3)c2C)cc1OCC	7.94µM*
CCn1c(=O)c2c(nc3n2CCN3c2ccc(OC)cc2)n(C)c1=O	-21.3%
COc1ccc(-n2nc3c(N4CCCC(C(=O)NCc5cccc(F)c5)C4)nnc(C)c3c2C)cc1 (configuration not stated)	11.2µM*
COCCN1C(=O)c2ccccc2C(C(=O)Nc2cc(C)ccc2OC)C12CCCCC2 (configuration not stated)	10µM*
CC(C)CCNC(=O)N1CCC2(CC1)C(=O)N(C)c1ccccc12	-14.7%
Cc1cccc(C(=O)N2CC(Oc3ccc(-c4nc(-c5ccccc5)no4)cc3)C2)c1	i[5.79 µM]
CCn1ncc(S(=O)(=O)N2CCC3(CC2)CNC(C(=O)O)C3)c1C (configuration not stated)	-9.9%
COCCOCC(=O)N1Cc2ccccc2OC2(CCN(C(C)C)CC2)C1	i
COCCS(=O)(=O)c1ncc(CN2CC[C@@H]3CCCC[C@H]3C2)n1Cc1ccccc1	6.31µM*
O=C(C[C@H]1NC(=O)c2ccccc2NC1=O)Nc1ccc(C(F)(F)F)cc1	-16.7%
SMILES	Pf Dd2 inh
CC(=O)Nc1cccc2ccc(OCc3nnc(C(=O)N4CCC[C@@H]4c4ccc(Br)cc4)n3Cc3ccccc3)cc12	11.2µM*
COc1cccc(-c2noc(CCCC(=O)NCc3ccco3)n2)c1	-11.8%
COc1ccc(NC(=O)c2ccc3c(c2)OCCN(Cc2ncccn2)C3)cc1F	i
O=C1NC2(CCN(C(=O)c3ccc(F)cc3)CC2)Oc2ccccc21	-15.0%[44.1 µM]
Cc1ccc(CNC(=O)c2cc(NC(=O)C(C)C)cc3nc(C)ccc23)cc1	-9.7%
O=C(c1ccc(Cl)s1)N1CCCC2(CN[S+](=O)([O-])c3cccnc3O2)C1 (configuration not stated)	7.0%
CCS(=O)(=O)N1CCc2cc(C(=O)Nc3cccc(NC(C)=O)c3)ccc21	i
CCN(CC)S(=O)(=O)c1ccc(C(=O)NCCSc2c(-c3ccc(OC)cc3)[nH]c3ccccc23)cc1	7.94µM*
